Data from PubChem BioAssay.
“And” between values parts separate entries of the source, which are not always exact repeats. Equal values may be shown once. The source made the active and inactive calls.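 How the source made its calls, unless noted: active means normalized viability below 100% at a tested concentration; inactive means the rest.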

Legend:
[1] = stimulators of nuclear beta-catenin in C2C12, primary screen, imaging, WNT3A-conditioned medium, mouse C2C12, NPC library (AID 1117326; in the data active means nuclear beta-catenin stimulation mostly above about 4.2%, no sharp cut-off; inactive means mostly below about 10%); conditions: stronger effect = higher value
[2] = growth inhibition of GSK3B-pretreated HCT116 cells – cell-based, CellTiter-Glo, 0.2 to 20 µM (AID 1117336;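 active means compounds lowering colon cancer cell viability after pretreatment blocking the GSK3B kinase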); conditions: HCT116 viability after GSK3B inhibitor, at 20 µM, stronger effect = higher value
[3] = HCT116 colon cancer cell growth inhibition, primary screen, CellTiter-Glo luminescence, NPC library (AID 1117342;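 active means compounds that lower survival of HCT116 colon cancer cells in the luminescence readout, no numeric limit stated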); conditions: at 20 µM (top of the series)
[4] = CellTiter-Glo luminescent readout of SW480 viability loss, NPC library primary (AID 1117343;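 active means compounds that lower viability of the colon cancer cells in the luminescence readout, with no numeric limit stated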); conditions: CellTiter-Glo luminescence; at 20 µM (top of the series) unless noted
[5] = decreased DLD-1 cellular survival, CellTiter-Glo luminescent readout, NPC compound collection, primary HTS (AID 1117346;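 active means compounds that lower survival of DLD-1 colon cancer cells in the luminescence readout, no cutoff given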); conditions: DLD-1 viability, CellTiter-Glo luminescence; at 20 µM (top of the series)
[6] = molecular target: 6-phosphogluconate dehydrogenase, decarboxylating (Homo sapiens) (UniProt P52209); experiment: 6PGD enzyme inhibitors, primary screen, biochemical, human, recombinant enzyme, NADPH absorbance (AID 1159550;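 active means at least 20% inhibition of 6-phosphogluconate dehydrogenase activity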); conditions: recombinant 6PGD, NADPH absorbance 341 nm; at 10 µM; stronger effect = higher value
[7] = modulation of C. elegans fzo-1 (AID 1259413; call rule not given here;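 further: fzo-1 mutant C. elegans worms in liquid wells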); conditions: C. elegans fzo-1 modulator screen, mean read-out; stronger effect = higher value
[8] = differential killing of epithelial or mesenchymal cells, primary screen, imaging, PC-3E GFP, TEM4-18 mCherry, co-culture (AID 1345086;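 active means compounds killing one labelled cell type while sparing the other, by normalised counts and ratio limits, not self-fluorescent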;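 on all read-outs here: cells exposed to compound for 72 h before imaging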;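 on red/green cell ratio (normalised): normalised mesenchymal count divided by normalised epithelial count so high means epithelial killing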); conditions: imaging cell counts, at 1 µM; for red/green cell ratio (normalised): actives lie on both sides, counts scaled to control wells, 1 = unselective
[9] = ovarian cancer cell viability with rucaparib, profiling panel, oncology-focused library, rucaparib conditional (AID 1508598); conditions: patient-derived ovarian cancer cells, CellTiter-Glo viability, 144 h, stronger effect = lower value
[10] = molecular target: NAD(+) hydrolase SARM1 (Homo sapiens) (UniProt Q6SZW1); experiment: SARM1 TIR NADase inhibitors, cell lysate, NAD-Glo luminescence (AID 1508614;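 active means compound whose remaining NAD level is above about 45 nM, limit read from the data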); conditions: SAM-TIR HEK293T lysate NADase, at 1 µM, stronger effect = higher value
[11] = molecular target: Mitogen-activated protein kinase 7 (Homo sapiens) (UniProt Q13164); experiment: ERK5 transactivation activators in reporter cells, primary screen, cell-based, HTS (AID 1508626;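 active means luciferase signal above three times the same-plate solvent-only control wells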;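 further: luciferase driven by Gal4-ERK5 fusion binding five Gal4 sites before minimal TATA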); conditions: HeLa Gal4-ERK5 transactivation, 18 h, at 5 µM, stronger effect = higher value
[12] = viability rescue of complex I mutant cybrids, primary screen, cell-based, galactose medium, ATP luminescence (AID 1645843;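 active means z-score of at least 1.8 in each of two replicates, scored against plate mean and spread of sample wells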;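 further: positive z means more ATP and so rescue of galactose-driven cybrid death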); conditions: complex I mutant cybrid cells, 72 h, stronger effect = higher value
[13] = LFS_MB_P medulloblastoma growth inhibition, cell-based, chromothripsis tumors, cisplatin or BGB combos (AID 1671449; in the data active means inhibition above about 80%;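 further: cells exposed for 96 hours; 0% = vehicle DMSO and 100% = killing by high DMSO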); conditions: LFS_MB_P medulloblastoma cells
[14] = ICB984 medulloblastoma cell growth inhibition, synergistic combos for chromothripsis tumors, cisplatin or BGB combos (AID 1671451; call rule not given here;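 further: cells exposed for 96 hours before readout; 0% = vehicle DMSO and 100% = killing by high DMSO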); conditions: ICB984 medulloblastoma cells, drug combinations, stronger effect = higher value
[15] = hESC survival regulators, cell-based (AID 493140; call rule not given here;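 further: cells exposed to compounds for four days before counting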); conditions: human embryonic stem cell survival screen; stronger effect = higher value
[16] = stimulators of insulin release from INS-1E, primary screen, cell-based, 5 mM glucose, NPC library (AID 1117329;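 active means compound raises insulin release from rat beta cells at 5 mM glucose, no numeric limit stated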); conditions: rat INS-1E insulin secretion, at 10 µM, stronger effect = higher value
[17] = inhibition of endothelial tube formation, primary screen, imaging, VEGF stimulated, CD31 staining, tube area, NPC library (AID 1117340;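 active means compound that reduces growth-factor-driven endothelial tube area in a mixed cell culture, no cutoff stated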); conditions: VEGF-stimulated ADSC/ECFC co-culture, at 10 µM, stronger effect = higher value
[18] = glucagon-like peptide 1 release enhancers, primary assay, NCI-H716 cell line, NPC library (AID 1117341;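 active means compound raises GLP1 secretion from the human gut endocrine cells, with no numeric limit stated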); conditions: NCI-H716 cells, at 10 µM, stronger effect = higher value
[19] = survival rescue of mitochondrial mutant cells in low glucose, primary screen, MELAS cybrids, Rieske KO mouse fibroblasts, CellTiter-Glo (AID 1508586;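 active means mean z-score across replicates of 1.96 or higher in either the MELAS or the Rieske mutant cell line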;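 further: z relative to plate mean and SD of compound and empty wells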)
[20] = measured here: epithelial PC-3E GFP cell survival
[21] = measured here: mesenchymal TEM4-18 mCherry cell survival
[22] = MELAS cybrid survival, CellTiter-Glo 48 h, stronger effect = higher value
[23] = Rieske KO mouse fibroblast survival, CellTiter-Glo 72 h

Chain of Mitogen-activated protein kinase 7 (Homo sapiens) (Q13164 whole entry, looked up, the tested form may be a part): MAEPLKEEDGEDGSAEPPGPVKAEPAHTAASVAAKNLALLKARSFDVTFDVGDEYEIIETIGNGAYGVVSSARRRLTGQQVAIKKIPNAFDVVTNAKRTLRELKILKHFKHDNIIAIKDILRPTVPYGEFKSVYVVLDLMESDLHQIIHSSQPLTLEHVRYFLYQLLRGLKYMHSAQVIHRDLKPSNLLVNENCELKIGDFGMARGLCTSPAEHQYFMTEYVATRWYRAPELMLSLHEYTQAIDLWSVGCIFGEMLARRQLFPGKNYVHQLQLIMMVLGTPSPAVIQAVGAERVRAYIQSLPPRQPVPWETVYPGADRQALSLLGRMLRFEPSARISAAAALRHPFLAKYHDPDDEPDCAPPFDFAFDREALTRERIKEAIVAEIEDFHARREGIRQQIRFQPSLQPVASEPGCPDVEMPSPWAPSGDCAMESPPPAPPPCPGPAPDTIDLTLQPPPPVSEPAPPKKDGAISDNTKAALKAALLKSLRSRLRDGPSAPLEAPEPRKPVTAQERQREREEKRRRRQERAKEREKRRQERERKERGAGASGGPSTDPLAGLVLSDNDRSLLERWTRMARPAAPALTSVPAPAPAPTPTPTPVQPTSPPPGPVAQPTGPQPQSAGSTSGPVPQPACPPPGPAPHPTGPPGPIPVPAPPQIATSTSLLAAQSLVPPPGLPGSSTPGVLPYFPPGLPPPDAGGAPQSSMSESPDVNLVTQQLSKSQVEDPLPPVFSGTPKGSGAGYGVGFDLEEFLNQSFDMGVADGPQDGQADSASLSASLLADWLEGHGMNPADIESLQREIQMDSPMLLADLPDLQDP
Chain of 6-phosphogluconate dehydrogenase, decarboxylating (Homo sapiens) (P52209 whole entry, looked up): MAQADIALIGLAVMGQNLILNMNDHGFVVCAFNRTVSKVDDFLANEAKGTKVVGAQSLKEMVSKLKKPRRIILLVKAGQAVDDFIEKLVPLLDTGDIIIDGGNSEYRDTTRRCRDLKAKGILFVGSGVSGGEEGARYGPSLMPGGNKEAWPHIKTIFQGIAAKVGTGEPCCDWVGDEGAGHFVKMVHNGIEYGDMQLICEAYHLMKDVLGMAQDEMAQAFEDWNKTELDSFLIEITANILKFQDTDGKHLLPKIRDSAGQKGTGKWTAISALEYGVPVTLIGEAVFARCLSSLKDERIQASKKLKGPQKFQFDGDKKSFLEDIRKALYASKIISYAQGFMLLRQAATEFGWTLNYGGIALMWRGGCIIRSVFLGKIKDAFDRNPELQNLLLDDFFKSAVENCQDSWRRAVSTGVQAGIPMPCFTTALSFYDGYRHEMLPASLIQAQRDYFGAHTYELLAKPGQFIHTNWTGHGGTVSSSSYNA
Chain of NAD(+) hydrolase SARM1 (Homo sapiens) (Q6SZW1 whole entry, looked up, the tested form may be a part): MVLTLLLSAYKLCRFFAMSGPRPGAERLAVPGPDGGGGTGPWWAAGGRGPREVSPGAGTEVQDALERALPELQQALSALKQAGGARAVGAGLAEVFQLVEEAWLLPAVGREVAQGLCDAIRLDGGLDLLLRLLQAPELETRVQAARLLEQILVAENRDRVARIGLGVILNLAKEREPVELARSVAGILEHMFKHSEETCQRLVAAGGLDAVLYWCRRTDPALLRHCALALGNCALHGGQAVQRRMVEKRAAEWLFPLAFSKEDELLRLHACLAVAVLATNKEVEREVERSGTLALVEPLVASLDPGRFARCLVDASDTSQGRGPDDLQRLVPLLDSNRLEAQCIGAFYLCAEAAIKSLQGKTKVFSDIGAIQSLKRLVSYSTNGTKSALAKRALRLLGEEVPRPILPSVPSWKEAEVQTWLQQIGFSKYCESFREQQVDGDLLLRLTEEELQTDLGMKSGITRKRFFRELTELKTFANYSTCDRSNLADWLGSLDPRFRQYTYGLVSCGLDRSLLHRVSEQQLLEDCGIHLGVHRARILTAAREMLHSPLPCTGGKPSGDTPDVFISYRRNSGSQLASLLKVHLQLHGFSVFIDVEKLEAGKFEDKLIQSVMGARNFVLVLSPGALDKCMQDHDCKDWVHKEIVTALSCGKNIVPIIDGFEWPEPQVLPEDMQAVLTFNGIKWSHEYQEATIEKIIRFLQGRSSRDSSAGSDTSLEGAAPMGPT

CCCC(CCC)C(=O)O
-35.6% and -3.79%: inhibition ([14]; cisplatin combo, at 0.5 µM)
-25.9% and 4.77%: inhibition ([14]; cisplatin combo, at 5 µM)
1.15: normalised cell number [8, 21]
-15.7% and -0.427%: inhibition ([14]; BGB IC40 combo, at 0.05 µM)
-9.77% and 11.3%: inhibition ([14]; BGB IC20 combo, at 0.005 µM)
-39.1% and -9.89%: inhibition ([13]; measured here: combination with cisplatin, at 0.5 µM, stronger effect = higher value)
-32.2% and 12.9%: inhibition ([13]; measured here: combination with BGB IC40, at 0.05 µM)
-29.5% and -2.64%: inhibition ([14]; measured here: 5 uM single agent, at 5 µM)
-18.9% and -4.04%: inhibition ([14]; cisplatin combo, at 0.05 µM)
-24.7% and -24.2%: inhibition ([13]; measured here: combination with cisplatin, at 5 µM, stronger effect = higher value)
-31.2% and 0.129%: inhibition ([13]; measured here: combination with BGB IC40, at 0.005 µM)
inactive: nuclear beta-catenin stimulation ([1]; at 10 µM) -1.5% | viability decrease [2] 4.6% | inhibition of viability [3] 20.8% | viability decrease (inhibition) [4] -4.3% | viability decrease (inhibition) [5] 13.5% | inhibition [6] 13.2% | mean signal [7] 274 | red/green cell ratio (normalised) [8] 1.21 | viability ([9]; at 0.000305 µM, OCI-C5x cells, with rucaparib 10 µM, 100% = cells with rucaparib alone) 125% | viability ([9]; at 0.000305 µM, OCI-C5x cells, without rucaparib) 105% | viability ([9]; at 0.000305 µM, OCI-P5x cells, with rucaparib 20 µM, 100% = cells with rucaparib alone) 129% | viability ([9]; at 0.000305 µM, OCI-P5x cells, without rucaparib) 126% | viability ([9]; at 0.00122 µM, OCI-C5x cells, with rucaparib 10 µM, 100% = cells with rucaparib alone) 125% | viability ([9]; at 0.00122 µM, OCI-C5x cells, without rucaparib) 128% | viability ([9]; at 0.00122 µM, OCI-P5x cells, with rucaparib 20 µM, 100% = cells with rucaparib alone) 124% | viability ([9]; at 0.00122 µM, OCI-P5x cells, without rucaparib) 121% | viability ([9]; at 0.00488 µM, OCI-C5x cells, with rucaparib 10 µM, 100% = cells with rucaparib alone) 113% | viability ([9]; at 0.00488 µM, OCI-C5x cells, without rucaparib) 115% | viability ([9]; at 0.00488 µM, OCI-P5x cells, with rucaparib 20 µM, 100% = cells with rucaparib alone) 122% | viability ([9]; at 0.00488 µM, OCI-P5x cells, without rucaparib) 127% | viability ([9]; at 0.0195 µM, OCI-C5x cells, with rucaparib 10 µM, 100% = cells with rucaparib alone) 119% | viability ([9]; at 0.0195 µM, OCI-C5x cells, without rucaparib) 117% | viability ([9]; at 0.0195 µM, OCI-P5x cells, with rucaparib 20 µM, 100% = cells with rucaparib alone) 123% | viability ([9]; at 0.0195 µM, OCI-P5x cells, without rucaparib) 123% | viability ([9]; at 0.0781 µM, OCI-C5x cells, with rucaparib 10 µM, 100% = cells with rucaparib alone) 111% | viability ([9]; at 0.0781 µM, OCI-C5x cells, without rucaparib) 118% | viability ([9]; at 0.0781 µM, OCI-P5x cells, with rucaparib 20 µM, 100% = cells with rucaparib alone) 121% | viability ([9]; at 0.0781 µM, OCI-P5x cells, without rucaparib) 124% | viability ([9]; at 0.313 µM, OCI-C5x cells, with rucaparib 10 µM, 100% = cells with rucaparib alone) 116% | viability ([9]; at 0.313 µM, OCI-C5x cells, without rucaparib) 115% | viability ([9]; at 0.313 µM, OCI-P5x cells, with rucaparib 20 µM, 100% = cells with rucaparib alone) 118% | viability ([9]; at 0.313 µM, OCI-P5x cells, without rucaparib) 122% | viability ([9]; at 1.25 µM, OCI-C5x cells, with rucaparib 10 µM, 100% = cells with rucaparib alone) 119% | viability ([9]; at 1.25 µM, OCI-C5x cells, without rucaparib) 112% | viability ([9]; at 1.25 µM, OCI-P5x cells, with rucaparib 20 µM, 100% = cells with rucaparib alone) 112% | viability ([9]; at 1.25 µM, OCI-P5x cells, without rucaparib) 128% | viability ([9]; at 5 µM, OCI-C5x cells, with rucaparib 10 µM, 100% = cells with rucaparib alone) 115% | viability ([9]; at 5 µM, OCI-C5x cells, without rucaparib) 116% | viability ([9]; at 5 µM, OCI-P5x cells, with rucaparib 20 µM, 100% = cells with rucaparib alone) 122% | viability ([9]; at 5 µM, OCI-P5x cells, without rucaparib) 112% | remaining NAD [10] 10 nM | luciferase signal [11] 132 AU | z-score [12] 0.57 and 0.76 and 0.71 | inhibition ([13]; at 0.5 µM, stronger effect = higher value) -13.2% and -3.77% | inhibition ([14]; at 0.5 µM) -27.6% and -12.8%
0.95: normalised cell number [8, 20]
-20.4% and -26.6%: inhibition ([14]; BGB IC40 combo, at 0.005 µM)
8.9%: nuclear beta-catenin stimulation ([1]; stimulation, at 2 µM)
-6.05% and -4.21%: inhibition ([13]; measured here: combination with BGB IC20, at 0.005 µM)

CC(C(=O)O)c1cccc(C(=O)c2ccccc2)c1 (stereo not given)
0.963 and -0.169 and -0.868: z-score [19, 23]
1.13: normalised cell number [8, 21]
1.07: normalised cell number [8, 20]
inactive: survival [15] 15.6 | insulin secretion stimulation [16] 1.7% | viability decrease [2] 9.9% | tube area decrease [17] -21.2% | GLP1 secretion stimulation [18] 1.2% | inhibition of viability [3] 1.73% | viability decrease (inhibition) [4] 1.9% | viability decrease (inhibition) [5] -13.8% | inhibition [6] -9.9% | mean signal [7] 232 | red/green cell ratio (normalised) [8] 1.06 | z-score [19, 22] -0.241 and 0.309 and -0.387 | remaining NAD [10] 10 nM | luciferase signal [11] 60 AU | z-score [12] 0.45 and 0.27 and 0.89

CN1CCN(C2=Nc3cc(Cl)ccc3Nc3ccccc32)CC1
inactive: survival [15] 15.2 | insulin secretion stimulation [16] 3.6% | viability decrease [2] 17.2% | tube area decrease [17] -0.2% | GLP1 secretion stimulation [18] 7.2% | viability decrease (inhibition) [5] 14.1% | inhibition [6] -3.75% | mean signal [7] 262 | red/green cell ratio (normalised) [8] 1.04 | z-score [19, 22] -1.17 and -0.401 and 0.405 | remaining NAD [10] 10 nM | luciferase signal [11] 24 AU
1.09: normalised cell number [8, 20]
0.276 and 0.587: z-score [19, 23]
active: inhibition of viability [3] 63% | viability decrease (inhibition) [4] 66.6%
1.14: normalised cell number [8, 21]
